Experimental findings from PubChem BioAssay (NCATS) are described below.

Several values for one entry are separate records, joined by “and”; a condition that tells them apart may be missing. Equal entries are not always repeated. Results filed as inconclusive are left out. Activity calls are given as the source filed them. Unless noted, the call rests on the fitted dose curve.

Experiment [1] addresses Bile acid receptor (Homo sapiens) (UniProt Q96RI1). Kind of experiment: qHTS assay for small molecule antagonists of farnesoid X receptor signaling (AID 588526). Further: on the % scale 0 is the no-effect control and ±100 the full control effect. In outline: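 Concentration-response titrations were fitted to the Hill equation for half-maximal inhibition and maximal response, with data normalised to 50 uM chenodeoxycholic acid and DMSO control wells. Cells: FXR-UAS-bla HEK293T, dialyzed FBS.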
A general note: qHTS replaces the single test concentration by a dilution series.

A short description of experiment [2]: qHTS assay for small molecule antagonists of peroxisome proliferator-activated receptor delta signaling (AID 588535; active means well fitted inhibition curve with a large enough effect in the signal ratio, with a control signal flat, not every such curve was filed as active; the % refers to the signal ratio;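 on max response: cells co-treated with a PPAR-delta agonist as stimulator during compound exposure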). Conditions: HEK293T PPARd-UAS-bla, beta-lactamase FRET ratio, 18 h; 460 nm channel. In outline: (§1)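 Inhibition of PPAR-delta response element-driven beta-lactamase expression is measured in HEK293T cells exposed to a compound titration series for 18 hrs at 37 C. Half-maximal inhibition comes from Hill equation fitting.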

For experiment [3], the target named is Peroxisome proliferator-activated receptor delta (Homo sapiens) (UniProt Q03181). The experiment is described as above. In outline: as §1
Experiment [4] addresses Peroxisome proliferator-activated receptor gamma (Homo sapiens) (UniProt P37231). The experiment is described as follows: qHTS assay for small molecule agonists of peroxisome proliferator-activated receptor gamma signaling (AID 588536; active means well fitted curve in the direction sought with a large enough effect in the signal ratio, with a control signal flat, not every such curve was filed as active; the % refers to the signal ratio;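 further: 0% = DMSO basal wells and 100% = rosiglitazone at 2 µM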). Summed up:
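This is an agonist-mode beta-lactamase reporter assay in HEK293 PPAR-gamma-UAS-bla cells with 1% charcoal/dextran FBS. Compound titrations ran 16 h at 37 C before CCF4 detection. EC50 and efficacy are Hill fits scaled to 2 uM rosiglitazone (100%) and DMSO basal.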

Experiment [5] in a line: qHTS assay for small molecule agonists of retinoid X receptor alpha signaling (AID 588544).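 On activation: 0% = DMSO basal wells and 100% = reference agonist.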 Conditions: HEK293T RXRa-UAS-bla, beta-lactamase reporter, 18 h; 530 nm emission.
For experiment [6], the target named is Retinoic acid receptor RXR-alpha (Homo sapiens) (UniProt P19793). The experiment is described as above.
Experiment [7] in a line: qHTS assay for small molecule antagonists of retinoid X receptor alpha signaling (AID 588546; active means well fitted inhibition curve with a large enough effect in the signal ratio, with a control signal flat, not every such curve was filed as active; the % refers to the signal ratio;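 further: cells stimulated with 9-cis-retinoic acid as agonist; on the % scale 0 is the no-effect control and ±100 the full control effect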). Conditions: HEK293T RXRa-UAS-bla, beta-lactamase ratio, antagonist mode; measured here: W530 green channel, cytotoxicity proxy. In outline: (§2)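 Beta-lactamase reporter inhibition, read as CCF4 fluorescence ratio (ex 405, em 460/530 nm) after 2 h at RT. HEK293T UAS-bla cells, 2500/well, were stimulated with 9-cis-RA at 500 or 100 nM final alongside test compound for 18 h at 37 C.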

The target in experiment [8] is Retinoic acid receptor RXR-alpha (Homo sapiens) (UniProt P19793). The experiment is described as above. Particulars: HEK293T RXRa-UAS-bla, beta-lactamase ratio, antagonist mode. Summed up: as §2
For experiment [9], the target named is Thyroid hormone receptor beta (Homo sapiens) (UniProt P10828). Kind of experiment: qHTS assay for small molecule antagonists of thyroid hormone receptor beta signaling (AID 588547; active means well fitted inhibition curve with a large enough effect in the signal ratio, with a control signal flat, not every such curve was filed as active; the % refers to the signal ratio;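 further: cells stimulated with 0.4 nM T3 agonist during compound exposure; series mostly up to about 77 µM; on the % scale 0 is the no-effect control and ±100 the full control effect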). Conditions: TR-UAS-bla HEK293, beta-lactamase ratio, antagonist mode, 18 h. Summed up: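 TR-UAS-bla GripTite HEK293 cells in 2% charcoal/dextran FBS medium were preincubated 4 h at 37 C, given compound (0.59 nM to 92 uM) plus 0.4 nM T3 (final) for 18 h, then CCF4 for 2 h at RT; Hill fit gave IC50.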

In experiment [10] the target is Voltage-gated inwardly rectifying potassium channel KCNH2 (Homo sapiens) (UniProt Q12809). The experiment is described as follows: qHTS Assay for Small Molecule Inhibitors of the Human hERG Channel Activity (AID 588834; active means well fitted inhibition curve with a large enough effect;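 further: lower thallium flux fluorescence means stronger hERG block; nearly all actives have a fitted effect of over 50% in size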; further: potency means the concentration at half of the fitted maximal effect). Summed up:
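Homogeneous FluxOR thallium flux assay using hERG-expressing U2OS cells (BacMam). Compound treatment about 10 minutes preceded stimulation; reduced fluorescence taken as channel block.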

The nature of experiment [11]: qHTS assay for small molecule agonists of the antioxidant response element (ARE) signaling pathway (AID 651741; active means well fitted activation curve with a large enough effect in the signal ratio; the % refers to the signal ratio; further: % of control where 0% means no effect). In outline: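 Reporter: beta-lactamase under ARE, stably in HepG2. Exposure: 16 h, 37 C, compounds delivered in DMSO by pin tool after 5 h cell preincubation. Readout: FRET substrate fluorescence after 2 h at RT.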
The nature of experiment [12]: qHTS assay for small molecule activators of the p53 signaling pathway (AID 651743; active means well fitted activation curve with a large enough effect in the signal ratio, not every such curve was filed as active; the % refers to the signal ratio; further: series mostly up to about 92 µM; % of control where 0% means no effect). Particulars: HCT-116 p53RE-bla, beta-lactamase FRET ratio, 16 h; stronger effect = higher value. Summed up: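 Agonist-mode quantitative HTS in HCT-116 cells carrying a p53-response-element beta-lactamase reporter; 16 h compound treatment at 37 C, then FRET substrate loading for 2 h at room temperature and fluorescence read.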

Experiment [13] addresses Peroxisome proliferator-activated receptor gamma (Homo sapiens) (UniProt P37231). The experiment is described as follows: qHTS assay for small molecule antagonists of peroxisome proliferator-activated receptor gamma signaling (AID 588537; active means well fitted inhibition curve with a large enough effect in the signal ratio, with a control signal flat, not every such curve was filed as active; the % refers to the signal ratio;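 further: reporter cells co-stimulated with 50 nM rosiglitazone agonist during compound treatment; % of control where 0% means no effect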). In outline:
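Compounds are tested as concentration series for inhibition of rosiglitazone-driven (50 nM) reporter expression in GeneBLAzer PPAR-gamma-UAS-bla HEK293 cells. After 16 h at 37 C, CCF4 substrate is added for 2 h at room temperature and blue/green fluorescence is measured.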

Experiment [14] concerns the target Vitamin D3 receptor (Homo sapiens) (UniProt P11473). The experiment is described as follows: qHTS assay for small molecule antagonists of vitamin D receptor signaling (AID 588541).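 Further: receptor activated by calcitriol during compound treatment; series mostly up to about 77 µM; on the % scale 0 is the no-effect control and ±100 the full control effect.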 In outline: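 VDR-UAS-bla HEK293T cells (2000/well, 2% charcoal-stripped FBS) were treated with titrated compounds plus 1-alpha,25-dihydroxyvitamin D3 (50 nM or 3 nM final) for 16 h at 37 C. CCF4 beta-lactamase fluorescence was read; Hill fits gave IC50.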

The target is the same in experiment [15]. The experiment is described as follows: qHTS assay for small molecule agonists of vitamin D receptor signaling (AID 588543).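 Further: 0% = DMSO basal and 100% = reference agonist control.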 Summed up:
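Measured: β-lactamase reporter activity (CCF4, 405 nm excitation, 460/530 nm emission) in HEK293T VDR-UAS-bla cells after 16 h compound exposure at 37 °C. Normalization against 50 nM 1α,25-dihydroxyvitamin D3 and DMSO; Hill-fit EC50.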

Experiment [16] addresses Thyroid hormone receptor beta (Homo sapiens) (UniProt P10828). The experiment is described as follows: qHTS assay for small molecule agonists of thyroid hormone receptor beta signaling (AID 588545).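 Further: 0% = DMSO only and 100% = 10 nM T3.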 In outline:
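Efficacy and EC50 values derive from Hill fits of qHTS titration data, normalized to 10 nM T3 and DMSO-only wells. HEK 293 reporter cells were stimulated for 18 hrs at 37 C, with beta-lactamase activity measured by CCF4 fluorescence.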

Experiment [17] in a line: qHTS assay for small molecule activators of the nuclear factor-kappa B (NF-kB) signaling pathway (AID 651749; active means well fitted activation curve with a large enough effect in the signal ratio; the % refers to the signal ratio; further: series mostly up to about 77 µM; % of control where 0% means no effect). Particulars: NF-kB-bla ME-180 cells, beta-lactamase FRET ratio, 16 h; stronger effect = higher value. In outline: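 Human ME-180 cervical cells with an NF-kB-bla construct; compounds added via 23 nL pin transfer, DMSO as vehicle; incubation 16 hr. Reporter activity measured by FRET disruption.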

In experiment [18] the target is Glucocorticoid receptor (Homo sapiens) (UniProt P04150). The experiment is described as follows: qHTS assay for small molecule agonists of glucocorticoid receptor signaling (AID 588532; active means well fitted curve in the direction sought with a large enough effect in the signal ratio, with a control signal flat; the % refers to the signal ratio;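 further: 100% = dexamethasone at 0.1 µM and 0% = DMSO only wells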). Conditions: HeLa MMTV-bla, beta-lactamase ratio, agonist, 18 h; stronger effect = higher value; percent of dexamethasone control, DMSO zero. In outline: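 MMTV-bla HeLa, beta-lactamase reporter; medium with 1% charcoal/dextran-stripped FBS; cpds up to 92 uM, 18 h, 37 C; CCF4 readout 460/530 nm; Hill fit → EC50, efficacy vs 0.1 uM dexamethasone = 100%.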

Experiment [19] shares this target. The experiment is described as follows: qHTS assay for small molecule antagonists of glucocorticoid receptor signaling (AID 588533; active means well fitted inhibition curve with a large enough effect in the signal ratio, with a control signal flat, not every such curve was filed as active; the % refers to the signal ratio). Summed up: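 Antagonist-mode qHTS: compound titrations added to GRE-bla HeLa cells, then dexamethasone 2 nM final; 18 h, 37 C. CCF4 FRET fluorescence normalized to dexamethasone and DMSO; IC50 from Hill fit.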

Sequence of Bile acid receptor (Homo sapiens) (Q96RI1 whole entry, looked up): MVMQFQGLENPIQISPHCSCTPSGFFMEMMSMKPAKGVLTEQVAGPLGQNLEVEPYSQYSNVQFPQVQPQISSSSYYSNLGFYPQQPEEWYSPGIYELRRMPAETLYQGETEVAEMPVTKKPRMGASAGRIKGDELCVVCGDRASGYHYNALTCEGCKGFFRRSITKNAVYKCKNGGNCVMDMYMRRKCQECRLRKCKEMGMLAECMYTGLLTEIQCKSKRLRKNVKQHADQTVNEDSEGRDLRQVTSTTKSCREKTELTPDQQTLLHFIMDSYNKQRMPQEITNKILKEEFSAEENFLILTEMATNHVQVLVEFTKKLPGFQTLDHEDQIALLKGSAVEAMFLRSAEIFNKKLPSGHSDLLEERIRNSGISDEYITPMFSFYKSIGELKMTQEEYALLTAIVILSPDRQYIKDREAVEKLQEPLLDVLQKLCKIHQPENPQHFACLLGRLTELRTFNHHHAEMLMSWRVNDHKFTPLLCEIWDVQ
Sequence of Vitamin D3 receptor (Homo sapiens) (P11473 whole entry, looked up): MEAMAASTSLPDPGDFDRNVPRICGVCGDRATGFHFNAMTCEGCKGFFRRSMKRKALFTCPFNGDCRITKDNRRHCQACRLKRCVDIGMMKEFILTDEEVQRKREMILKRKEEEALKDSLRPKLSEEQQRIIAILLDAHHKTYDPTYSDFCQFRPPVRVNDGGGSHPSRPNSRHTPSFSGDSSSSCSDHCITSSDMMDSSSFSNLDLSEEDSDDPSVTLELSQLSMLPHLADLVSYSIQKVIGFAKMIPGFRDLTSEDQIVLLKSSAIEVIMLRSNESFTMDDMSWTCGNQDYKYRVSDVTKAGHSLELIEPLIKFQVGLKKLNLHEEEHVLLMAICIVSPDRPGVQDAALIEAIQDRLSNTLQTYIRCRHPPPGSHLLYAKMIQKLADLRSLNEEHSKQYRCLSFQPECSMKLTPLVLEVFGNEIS
Sequence of Glucocorticoid receptor (Homo sapiens) (P04150 whole entry, looked up): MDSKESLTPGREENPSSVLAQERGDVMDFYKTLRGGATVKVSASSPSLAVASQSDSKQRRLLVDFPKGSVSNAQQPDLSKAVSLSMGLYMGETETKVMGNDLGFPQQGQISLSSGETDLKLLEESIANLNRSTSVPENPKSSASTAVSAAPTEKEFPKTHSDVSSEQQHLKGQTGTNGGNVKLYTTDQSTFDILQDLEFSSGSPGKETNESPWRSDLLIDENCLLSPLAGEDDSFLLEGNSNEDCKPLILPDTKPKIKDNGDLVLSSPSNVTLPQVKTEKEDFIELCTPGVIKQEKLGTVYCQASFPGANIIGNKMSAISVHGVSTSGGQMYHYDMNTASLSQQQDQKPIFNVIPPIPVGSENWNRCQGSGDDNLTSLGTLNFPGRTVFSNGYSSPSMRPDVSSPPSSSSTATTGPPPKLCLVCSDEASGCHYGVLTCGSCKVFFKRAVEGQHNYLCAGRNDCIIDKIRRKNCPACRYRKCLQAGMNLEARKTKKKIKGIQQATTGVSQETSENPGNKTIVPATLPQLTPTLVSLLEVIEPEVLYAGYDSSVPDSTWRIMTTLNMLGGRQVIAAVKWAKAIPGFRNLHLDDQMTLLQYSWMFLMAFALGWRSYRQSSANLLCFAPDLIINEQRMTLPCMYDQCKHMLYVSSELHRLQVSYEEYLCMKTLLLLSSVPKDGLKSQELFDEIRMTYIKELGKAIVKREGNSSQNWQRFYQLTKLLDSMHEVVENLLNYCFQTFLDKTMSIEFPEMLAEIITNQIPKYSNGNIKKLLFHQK
Sequence of Thyroid hormone receptor beta (Homo sapiens) (P10828 whole entry, looked up): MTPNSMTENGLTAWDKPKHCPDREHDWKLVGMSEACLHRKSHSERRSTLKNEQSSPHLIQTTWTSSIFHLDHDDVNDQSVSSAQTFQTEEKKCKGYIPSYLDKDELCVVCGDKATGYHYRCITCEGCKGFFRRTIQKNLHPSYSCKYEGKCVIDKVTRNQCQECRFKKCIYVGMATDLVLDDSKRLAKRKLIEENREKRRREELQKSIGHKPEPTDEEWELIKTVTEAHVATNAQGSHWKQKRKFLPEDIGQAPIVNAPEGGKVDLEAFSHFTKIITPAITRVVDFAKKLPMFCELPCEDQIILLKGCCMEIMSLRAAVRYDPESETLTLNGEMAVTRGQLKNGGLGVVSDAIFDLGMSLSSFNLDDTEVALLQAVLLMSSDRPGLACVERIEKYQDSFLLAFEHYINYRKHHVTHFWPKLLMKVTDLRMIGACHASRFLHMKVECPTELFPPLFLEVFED
Sequence of Peroxisome proliferator-activated receptor gamma (Homo sapiens) (P37231 whole entry, looked up): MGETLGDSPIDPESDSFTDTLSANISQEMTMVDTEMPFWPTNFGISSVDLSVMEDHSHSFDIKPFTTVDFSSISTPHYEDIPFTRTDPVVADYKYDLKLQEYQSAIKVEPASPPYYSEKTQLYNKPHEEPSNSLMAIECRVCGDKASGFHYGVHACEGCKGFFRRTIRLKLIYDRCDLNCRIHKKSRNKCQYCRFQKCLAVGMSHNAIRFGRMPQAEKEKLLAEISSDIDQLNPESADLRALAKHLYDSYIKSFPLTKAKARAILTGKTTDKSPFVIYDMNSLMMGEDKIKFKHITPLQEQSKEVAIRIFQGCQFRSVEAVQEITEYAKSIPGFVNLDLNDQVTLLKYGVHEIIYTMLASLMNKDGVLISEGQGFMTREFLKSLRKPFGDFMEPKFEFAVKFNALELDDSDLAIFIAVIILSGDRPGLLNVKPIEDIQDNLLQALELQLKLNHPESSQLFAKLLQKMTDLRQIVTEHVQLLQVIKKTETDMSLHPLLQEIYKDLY
Sequence of Retinoic acid receptor RXR-alpha (Homo sapiens) (P19793 whole entry, looked up): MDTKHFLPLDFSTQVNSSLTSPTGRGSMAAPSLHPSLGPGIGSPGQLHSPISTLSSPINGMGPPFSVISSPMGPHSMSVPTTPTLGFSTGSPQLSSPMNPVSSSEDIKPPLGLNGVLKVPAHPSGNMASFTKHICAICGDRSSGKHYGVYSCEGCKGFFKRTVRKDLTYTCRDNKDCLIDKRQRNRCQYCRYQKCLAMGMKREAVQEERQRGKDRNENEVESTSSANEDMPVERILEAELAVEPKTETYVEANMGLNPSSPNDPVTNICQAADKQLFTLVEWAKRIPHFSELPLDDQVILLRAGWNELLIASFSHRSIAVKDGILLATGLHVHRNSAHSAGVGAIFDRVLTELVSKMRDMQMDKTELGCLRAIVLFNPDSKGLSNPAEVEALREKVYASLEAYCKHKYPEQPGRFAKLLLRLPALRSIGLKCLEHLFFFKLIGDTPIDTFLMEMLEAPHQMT
Sequence of Peroxisome proliferator-activated receptor delta (Homo sapiens) (Q03181 whole entry, looked up): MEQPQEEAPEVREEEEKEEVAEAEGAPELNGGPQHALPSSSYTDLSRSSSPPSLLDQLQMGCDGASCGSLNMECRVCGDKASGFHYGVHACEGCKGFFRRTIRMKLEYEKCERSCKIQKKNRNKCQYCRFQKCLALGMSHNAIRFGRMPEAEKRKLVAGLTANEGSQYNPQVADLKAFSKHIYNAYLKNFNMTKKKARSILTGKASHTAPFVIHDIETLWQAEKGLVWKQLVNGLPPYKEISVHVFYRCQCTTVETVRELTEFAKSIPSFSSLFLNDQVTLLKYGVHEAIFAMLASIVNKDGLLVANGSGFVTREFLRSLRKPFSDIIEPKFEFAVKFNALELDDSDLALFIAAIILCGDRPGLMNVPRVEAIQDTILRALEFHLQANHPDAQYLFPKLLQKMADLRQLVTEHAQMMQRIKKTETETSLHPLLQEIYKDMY
Sequence of Voltage-gated inwardly rectifying potassium channel KCNH2 (Homo sapiens) (Q12809 whole entry, looked up): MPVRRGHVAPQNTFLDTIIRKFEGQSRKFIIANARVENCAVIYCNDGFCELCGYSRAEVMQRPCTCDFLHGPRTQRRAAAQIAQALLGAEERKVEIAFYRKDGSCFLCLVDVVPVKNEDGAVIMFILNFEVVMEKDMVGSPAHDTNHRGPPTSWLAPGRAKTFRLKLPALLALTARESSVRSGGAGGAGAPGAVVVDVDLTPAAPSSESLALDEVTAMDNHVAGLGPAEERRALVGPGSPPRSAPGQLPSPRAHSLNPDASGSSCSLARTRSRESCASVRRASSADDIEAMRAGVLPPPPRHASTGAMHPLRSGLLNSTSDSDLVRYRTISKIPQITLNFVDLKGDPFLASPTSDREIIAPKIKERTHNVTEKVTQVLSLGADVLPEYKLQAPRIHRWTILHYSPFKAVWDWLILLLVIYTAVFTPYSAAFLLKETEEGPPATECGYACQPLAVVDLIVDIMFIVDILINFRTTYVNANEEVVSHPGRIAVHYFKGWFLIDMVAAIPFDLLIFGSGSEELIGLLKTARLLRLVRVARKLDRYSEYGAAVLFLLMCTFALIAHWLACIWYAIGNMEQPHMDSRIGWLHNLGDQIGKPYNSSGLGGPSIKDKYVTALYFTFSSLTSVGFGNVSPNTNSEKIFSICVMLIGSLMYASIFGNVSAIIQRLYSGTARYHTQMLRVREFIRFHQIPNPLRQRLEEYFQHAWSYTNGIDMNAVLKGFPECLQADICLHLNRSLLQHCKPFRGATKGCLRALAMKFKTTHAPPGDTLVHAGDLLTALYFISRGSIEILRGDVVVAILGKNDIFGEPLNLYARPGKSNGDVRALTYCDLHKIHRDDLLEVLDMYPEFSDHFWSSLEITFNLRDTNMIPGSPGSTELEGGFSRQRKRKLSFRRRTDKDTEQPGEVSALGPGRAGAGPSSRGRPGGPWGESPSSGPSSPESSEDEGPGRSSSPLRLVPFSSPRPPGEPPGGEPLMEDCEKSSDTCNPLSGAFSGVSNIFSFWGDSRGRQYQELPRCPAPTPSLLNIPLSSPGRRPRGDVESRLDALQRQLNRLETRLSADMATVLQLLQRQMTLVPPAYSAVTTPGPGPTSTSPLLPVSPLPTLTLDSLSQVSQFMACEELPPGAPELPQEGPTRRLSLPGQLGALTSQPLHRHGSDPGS

For the compound `O=C1OC(=O)c2c(Cl)c(Cl)c(Cl)c(Cl)c21`, the call in experiment [1], in experiment [4] and in experiment [6] was inactive. In addition, the max response in experiment [2] was -11.3%; in experiment [5] it was -5.89% and -6.44%; in experiment [7] it was -4.9% and 1.94%; in experiment [8], 0.977% (inactive) and -5.45% (inactive). Further, the Potency entry in experiment [3], in experiment [10] and in experiment [11] was “inactive” each time. The activity change % (negative = inhibition) in experiment [9] is -1.32% (inactive) and -1.29% (inactive). Further, the activation in [12] was -2.26% (inactive) and 13.1% (inactive).
Turning to `CCOC(C)(C)C`, the compound was called inactive in [1], in [4], in experiment [13], in experiment [14], in experiment [15] and in experiment [6]. Further, the call in [16] was inactive. The max response in [2] is -1.23%; in experiment [5], -2.56%; in [7], -1.08%; in [8], 3.08% (inactive). For the same compound, the Potency result in experiment [3], in experiment [10] and in experiment [11] was “inactive” in each case. In experiment [9], the activity change % (negative = inhibition) was -6.37% (inactive). Also, the activation in experiment [12] was -0.539% (inactive); in [17], 0.0467% (inactive).
For the compound `CN(C)CCCCl`, the outcome in [1], in experiment [19], in experiment [14], in [15] and in [6] was inactive. The activation in [18] was 13.4% (inactive); in experiment [12] it was -1.08% (inactive); in [17], 0.444% (inactive). Besides, the max response in [5] was -11.7%; in experiment [7] it was -4.19%. In addition, in experiment [9], the activity change % (negative = inhibition) was 10.5% (inactive). The Potency entry in experiment [11] is “inactive”.
As to `C=CCCCCCCC=C`, the compound was classed as inactive in experiment [1], in experiment [4], in [13], in [15], in experiment [6] and in experiment [16]. In addition, the max response in experiment [2] was -11.7%; in experiment [5], -11.6%; in [7], -1.72%; in [8] it was -6.51% (inactive). Besides, the Potency result in [3] was “inactive”. Moreover, the activity change % (negative = inhibition) in experiment [9] was -6.39% (inactive). In addition, the activation in [12] was 0.568% (inactive); in [17], -0.256% (inactive).
With `c1ccc2[nH]cnc2c1`, the compound was called inactive in experiment [1], in [4], in experiment [13], in experiment [14], in experiment [15] and in experiment [6]. Besides, the compound was called inactive in [16]. The max response in [5] is -10.3%. Moreover, the activity change % (negative = inhibition) in [9] is 2.62% (inactive). The figures for the activation in experiment [12] and in experiment [17] were 0.533% (inactive) and 1.42% (inactive), respectively.
Consider `CC(C)CCOC(=O)/C=C/c1ccccc1`, for which the compound was called inactive in experiment [1], in experiment [4], in experiment [14], in [15], in experiment [6] and in [16]. Also, the activation in experiment [18] is -0.0444% (inactive); in experiment [12], 1.36% (inactive); in experiment [17] it was -1.28% (inactive). For the same compound, the max response in experiment [2] was determined as 17.3%; in experiment [5] it was 7.69%; in [7], 5.75%. In addition, the Potency result in [3] was “inactive”. For the same compound, the activity change % (negative = inhibition) in [9] was -18.5% (inactive). Further, in [10], the Potency is 22.4 µM (active).
`COc1ccccc1[N+](=O)[O-]`: the compound was classed as inactive in experiment [1], in [14] and in experiment [15]. Moreover, the max response in experiment [7] is -6.53% and 1.73%; in [8], 20.4% (inactive) and 0.175% (inactive). Moreover, the activity change % (negative = inhibition) in experiment [9] is -3.34% (inactive) and -9.45% (inactive). The Potency entry in experiment [10] and in [11] was “inactive” in each case. Moreover, the activation in experiment [12] was -2.31% (inactive) and 1.29% (inactive).
In the case of `O=[N+]([O-])c1ccc(Cl)cc1Cl`, the values for the activation in [18] and in experiment [17] were 2.45% (inactive) and 0.0961% (inactive), respectively. In addition, the compound was classed as inactive in experiment [19], in experiment [4], in experiment [13], in [6] and in [16]. Moreover, the max response in experiment [2] is 2.66%; in experiment [5], -6.43%; in experiment [7] it was -4.28%; in experiment [8], 10.3% (inactive). The Potency entry in experiment [3] and in experiment [10] was “inactive” in each case. In experiment [9], the activity change % (negative = inhibition) was 17.6% (inactive).
